The whole screen tested about 370,000 compounds, of which about 4,700 (1.3%) were called active.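 The calls were made as follows: active = inhibition above the plate cutoff, the mean of all test compounds on that plate plus 3 SD (cut at about 35% in these data); inactive = the rest.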 Only a selection was taken, and actives are over-represented in it overall.
assay: small molecules binding CAG repeat RNA – biochemical, fluorescence, primary screen (AID 651821); settings: r(CAG) RNA repeat, TO-PRO-1 dye displacement fluorescence; at 3 µM; hits give high values;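 also: 0% = DMSO alone and 100% = 100 µM mitoxantrone as full dye displacement; higher means more dye released from RNA so lower well fluorescence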

inhibition, inactive:
O=C(CCS(=O)(=O)c1ccccc1Cl)Nc1ccc(S(=O)(=O)Nc2ncccn2)cc1 2.17%
CCSc1nc(-c2ccc(OC)cc2)cc(-c2ccc(OC)cc2)c1C#N 0.76%
C/C=C/C(=O)OCC(=O)Nc1ccc(F)cc1Cl 4.85%
CCOC(=O)N1CCN(C(=O)C[C@@H]2C(=O)N(CCc3ccc(Cl)cc3)C3=CCCC[C@]32C(=O)OCC)CC1 3.44%
Cc1ccc(NC(=O)Nc2cc(C)nn2-c2ccccc2)cc1 0.22%
N#Cc1c(NC(=O)C2CCCO2)sc2c1CCCCC2 (stereo not given) -2.89%
Cc1ccc(-c2csc(NCCc3nc4cc(Cl)c(Cl)cc4n3CCOCCO)n2)cc1 17.1%
CCn1cc(C(=O)N2CCN(C3CCCCC3)CC2)c2cc(OC)c(OC)cc2c1=O -10.2%
Cc1ccccc1CSc1nnc(-c2ccccc2)c(=O)[nH]1 6.58%
CCOC(=O)[C@@]12CCC3=C1N(CCC3)C(=O)[C@H](CC(=O)N1CCN(C(=O)c3ccco3)CC1)C2 4.55%
COc1ccc(N2CCN(CCNS(=O)(=O)c3ccc([N+](=O)[O-])cc3)CC2)cc1 0.28%
CCC(C(=O)Nc1ncccn1)(C(F)(F)F)C(F)(F)F -0.05%
COC(=O)c1scc(C)c1NC(=O)CSc1ccc(Cl)cc1 -5.15%
Cc1ccc(C(=O)c2ccc(N3CCN(C)CC3)c([N+](=O)[O-])c2)cc1 -0.77%
C[C@H]1CCC/C=C/C(=O)c2c(O)cc(O)cc2CC(=O)O1 6.03%
O=C(COC(=O)CSc1nnc(-c2ccc(Cl)cc2)o1)Nc1cc(Cl)cc(Cl)c1 3.94%
O=C(OC12CCCN(C1)/C(=C/c1ccccc1)C2)c1ccco1 (stereo not given) 3.14%
CC1=CC2=NC(=O)/C(=C/c3coc4ccccc4c3=O)C(=N)N2O1 -66.6%
Cc1cc(C(=O)NNC(=O)c2cccc(S(=O)(=O)N3CCOCC3)c2)c2ccccc2n1 0.6%
Cc1ccc(Cn2cc(CN3[C@@H](C)COc4cc(Br)ccc4S3(=O)=O)nn2)cc1 3.68%
O=C(CSc1nc2c(c(=O)[nH]1)CCCC2)N1CCCCC1 3.54%
Cc1ccc(CSCC(=O)N(C)CC(=O)Nc2cccc(F)c2)cc1 -1.65%
COC(=O)C[C@@H]1CC[C@@H]2[C@H](COc3ccc(NC(=O)c4cccc(F)c4)cc3C(=O)N2C)O1 -0.86%
COc1ccccc1-n1c(SCC(=O)O)nc2sc3c(c2c1=O)CCC3 5.16%
CCC(=O)OCCCN1C(=O)CCC12CCC(c1ccccc1)CC2 (stereo not given) -0.66%
Cc1ccc(-n2c(SCC(=O)Nc3ccc4c(c3)OCO4)nnc2-c2ccccn2)cc1 -1.61%
COC(=O)C[C@@H]1CC[C@H]2[C@@H](COc3ccc(NS(=O)(=O)CC(F)(F)F)cc3C(=O)N2C)O1 2.52%
COP(=O)(O)CNC(=O)OCc1ccccc1 3.7%
CN[C@H]1C[C@H]2c3cc(N4CCOCC4)ccc3CCN2C[C@H]1[C@H](C)O 0.53%
O=C(c1cc(-c2ccc(Cl)s2)nc2ccccc12)N1CCOCC1 3.5%
Cc1ccc2nc(SCC(=O)N3CC(C)OC(C)C3)nc(=O)n2c1 (stereo not given) -10.3%
O=C(Nc1nnc(-c2ccccc2F)s1)c1ccccc1F 0.79%
Cc1cc(C)c2oc(C(=O)Nc3ccc(S(=O)(=O)Nc4nccc(C)n4)cc3)cc(=O)c2c1 1.83%
COC(=O)[C@]12C[C@H](CC(=O)NCc3ccccc3)C(=O)N(CCC3=CCCCC3)C1=C[C@H](C(C)(C)C)O[C@@H]2C 1.7%
CSC1=NN(c2ccccc2)CN(c2ccccc2)N1C 0.22%
Cc1cc(C(=O)NN=C/C=C/c2ccco2)n[nH]1 12%
O=C(NCCOc1ccccc1F)Nc1ccc(Br)cc1 5.19%
C=CCN1C(=O)[C@H](CC(=O)N2CCN(C(=O)OCC)CC2)[C@@]2(C(=O)OCC)CCCC=C12 0.1%
CC1(C)CC(=O)C=C(NCCN2CCNCC2)C1 -4.08%
O=C(COc1ccccc1)Nc1ccc(C(=O)N2CCCC2)cc1 -1.86%
COCC(=O)N[C@@H]1C[C@@H]2O[C@@H](CO)CC[C@@H]2O[C@@H]1CCc1ccc(-c2ccccc2)cc1 -0.99%
CCN(CCCNC(=O)C1CCN(S(=O)(=O)c2cnc[nH]2)CC1)c1ccccc1 1.6%
CCCCNC(=O)C[C@@H]1C[C@@]2(C(=O)OCC)CCC=C2N(Cc2cccc3ccccc23)C1=O 1.85%
O=c1oc2ccccc2c(NC2CCCCC2)c1NS(=O)(=O)c1ccc(Cl)cc1 5.21%
Nc1ccn([C@@H]2O[C@H](C(=O)N[C@H]3CCCCNC3=O)[C@@H](O)[C@H]2O)c(=O)n1 -0.39%
CCOC(=O)C1C(C)C(C(C)(C)C)N(S(=O)(=O)c2ccc(C)cc2)C1c1ccccc1 (stereo not given) 1.44%
COc1ccc(Cl)cc1C=CC=NNC(=O)c1ccncc1 1.27%
Cc1ccc(S(=O)(=O)N(Cc2ccccc2)c2ccccn2)cc1[N+](=O)[O-] -3.84%
CC(C)CC(=O)N/C(N)=N/c1nc2ccccc2s1 0.1%
CC1(NC(=O)CCS(=O)(=O)c2ccc(Cl)cc2)CCS(=O)(=O)C1 (stereo not given) 2.03%
COC(=O)c1c(-c2ccc(OC)cc2)c2c(c3c4cc(OC)ccc4n(S(=O)(=O)c4ccc(F)cc4)c13)C(=O)N(C)C2 14.1%
CCN(CC)Cc1c(C(=O)OC)nnn1-c1nonc1N -2.7%
CC(=O)OC1CCC2(C)C(=CCC3C4CC(=O)N(O)C(=O)C4(C)CCC32)C1 (stereo not given) 5.82%
CCn1cc(CN2CCCC(CNS(=O)(=O)Cc3ccccc3)C2)cn1 (stereo not given) 0.88%
O=C(C=CC(=O)Nc1ccc(F)cc1F)Nc1ccc(F)cc1F 0.56%
CC(C)(C)C(c1nc2ccccc2[nH]1)n1c(Cc2csc3ccccc23)nc2ccccc21 (stereo not given) 6.22%
COc1ccccc1OC(C)C(=O)Nc1ccc(S(=O)(=O)Nc2nccs2)cc1 (stereo not given) 19.7%
C=CCN1C(=O)[C@@H](CC(=O)NCCCCc2ccccc2)[C@]2(C(=O)OCC)CCCCC/C=C/12 3.6%
CCOc1ccc(C(=O)NC2CCN(CC(=O)NCc3cccs3)CC2)cc1 -7.65%
COc1ccc(CN2C(=O)N3Cc4cc(OC)ccc4C3CS2(=O)=O)cc1 (stereo not given) 1.88%
CN(c1ccccc1)S(=O)(=O)c1ccc(C(=O)NCc2cccnc2)cc1 2.25%
N#Cc1ccc(OC[C@@H](O)CN2CCC(C(O)(c3ccccc3)c3ccccc3)CC2)c(F)c1 -3.22%
COc1ccc(C2C(C#N)=C(N)Oc3n[nH]c(C)c32)cc1CN1CCN(c2ccc(F)cc2)CC1 (stereo not given) 0.94%
Cc1ccccc1CS(=O)(=O)Cc1ccc(C(=O)Nc2ccc(Cl)cc2)o1 6.61%

inhibition, active:
Cc1cc(C)c2nc(-c3cccnc3)cc(C(=O)Nc3ccc(S(=O)(=O)Nc4onc(C)c4C)cc3)c2c1 80.4%
N#Cc1c(-c2cccs2)nc(SCC(=O)c2ccc(Br)cc2)[nH]c1=O 76%
Cc1ccc(C)c(Cn2nnc3c(=O)[nH]c(C(=O)Nc4ccc(F)cc4)nc32)c1 60.2%
O=C(Nc1nncs1)c1ccccc1NS(=O)(=O)c1cccs1 36.4%
O=C1/C(=C/c2ccc(F)cc2)SC(=S)N1NS(=O)(=O)c1ccccc1 55.7%
NC(=O)c1c(Nc2nc3c(F)cccc3s2)sc2c1CCCC2 52.5%
Cc1ccccc1S(=O)(=O)N1[C@@H](c2cccc(Cl)c2)C(C(=O)O)=CC[C@H]1c1ccc(Cl)cc1 81.4%
N#Cc1c(-c2ccccc2)nc(SCc2ccc([N+](=O)[O-])cc2)[nH]c1=O 74%
O=C(Nc1ccccc1)Nc1nnc(COc2ccccc2F)s1 56.5%
CC(C)(C)C1C/C(=C/c2ccco2)C(=O)/C(=C/c2ccco2)C1 (stereo not given) 44.8%
C[C@H]([C@@H](O)[C@@H](O)[C@@H](C)C(C)(C)C)[C@H]1CC[C@H]2C3CC[C@H]4C[C@H](OS(=O)(=O)O)[C@@H](OS(=O)(=O)O)C[C@]4(C)[C@H]3CC[C@]12C (stereo not given in full) 88.4%
COc1cc(NS(=O)(=O)c2ccc(N/C=C(\C=O)c3nc4cc(Cl)ccc4o3)cc2)nc(OC)n1 60.3%
C=C1c2c(Cl)ccc(O)c2C(O)=C2C(=O)[C@]3(O)C(O)=C(C(N)=O)C(=O)[C@@H](N(C)C)[C@@H]3[C@@H](O)C12 (stereo not given in full) 87.2%
Cc1cc(NS(=O)(=O)c2ccc(NC(=O)CSc3nnc(SCc4ccc(F)cc4)s3)cc2)nc(C)n1 43.9%
CCOC(=O)c1c(-c2ccc(-c3ccccc3)cc2)csc1NC(=O)CCC(=O)O 43.3%
CC(=O)Nc1ccc(C(=O)Nc2nc(-c3cc(C)n(Cc4ccccc4)c3C)cs2)cc1 51.7%
